Data: the supplement of paper PMC4840960
Where a name gives a salt, the structure may show the parent alone. ± gives the standard deviation of the averaged measurements.

Experiments:
[1] = system: E18 rat cortical neuron-glia co-culture; assay: fiber score / MBP score (myelination specific beyond OL differentiation) (ratio); higher = more myelination-specific MBP alignment; settings: treatment time: 8 days (DIV5-DIV13)
Method in brief: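 Papain-dissociated primary E18 rat cortical co-cultures, plated at 20,000 cells/well on poly-d-lysine/laminin 96-well plates, were exposed to library compounds at 1 or 5 µM in myelination medium between DIV5 and DIV13. Following fixation in 4 % paraformaldehyde, cultures were stained for MBP, Olig2 and DAPI, and four 10X fields per well were analysed in duplicate wells. Values are the ratio of fiber score (continuous MBP fiber length per Olig2+ nucleus) to MBP score (thresholded MBP area × intensity per Olig2+ nucleus).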

[2] = system: E18 rat cortical neuron-glia co-culture; assay: myelination (MBP fiber length per Olig2+ nucleus), % of 1 µM DAPT response (DMSO = 0) (% of DAPT); higher = more myelination, active = 50 or more; settings: treatment time: 8 days (DIV5-DIV13)
Method in brief: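 Myelination, expressed as continuous straight MBP fiber length per Olig2+ nucleus, was normalised to 0.1 % DMSO as 0 and a 1 µM positive control as 100. The cultures were primary E18 rat cortical co-cultures dissociated with papain and plated at 20,000 cells/well on poly-d-lysine/laminin-coated 96-well plates. They received library compounds at 1 or 5 µM in myelination medium between DIV5 and DIV13. Analysis covered four 10X fields per well in duplicate wells after 4 % paraformaldehyde fixation and immunostaining for MBP and Olig2 with DAPI.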

SMILES | fiber score / MBP score ([1]; 1 µM) | fiber score / MBP score ([1]; 5 µM) | myelination ([2]; 1 µM) | myelination ([2]; 5 µM)
O=C1CN=C(c2ccccc2)c2cc([N+](=O)[O-])ccc2N1 [Nitrazepam] | 0.887 | 0.996 | -6.44 (inactive) | 0.525 (inactive)
CC[C@@H]1C=CC=CC[C@H](C)[C@@H](O)[C@@H](C)C(=O)[C@H](C)[C@@H](O)[C@H](C)C(=O)[C@H](C)[C@@H](O)[C@H](C)C=CC(=O)O[C@H]2[C@@H](C)[C@@H](CC1)O[C@@]1(CC[C@@H](C)[C@@H](C[C@H](C)O)O1)[C@@H]2C [Oligomycin C] | 0.799 | 1.11 | -6.58 (inactive) | 47.7 (inactive)
Oc1ccc2c3c1O[C@H]1c4[nH]c5ccccc5c4C[C@@]4(O)[C@@H](C2)N(CC2CC2)CC[C@]314 [Naltrindole] | 0.716 | 0.673 | -32.5 (inactive) | -19 (inactive)
CN1[C@@H]2C[C@@H](OC(=O)[C@H](CO)c3ccccc3)C[C@H]1[C@@H]1O[C@@H]12 [Scopolamine hydrobromide] | 0.649 | 0.821 | -49.5 (inactive) | -31.2 (inactive)
c1ccc2c3c([nH]c2c1)CNCC3 [Tryptoline] | 0.757 | 0.905 | -12 (inactive) | -4.44 (inactive)
CN1C(=O)COc2c(C(=O)NC3CN4CCC3CC4)cc(Cl)cc21 (stereo not given) [Azasetron] | 0.754 | 0.901 | -6.5 (inactive) | 2.28 (inactive)
COc1ccc(C(CN(C)C)C2(O)CCCCC2)cc1 (stereo not given) [Venlafaxine] | 0.576 | 1.02 | -11.7 (inactive) | -3.31 (inactive)
CC(C)(O)[C@@H]1[C@H]2OC(=O)[C@@H]1[C@]1(O)C[C@H]3O[C@]34C(=O)O[C@H]2[C@]14C [Picrotin] | 0.632 | 0.797 | -12.7 (inactive) | -5.47 (inactive)
CNC(=O)Oc1ccc2c(c1)[C@]1(C)CCN(C)[C@@H]1N2C [Physostigmine] | 0.593 | 0.703 | -13.2 (inactive) | -9.34 (inactive)
O=P1(N(CCCl)CCCl)NCCCO1 (stereo not given) [Cyclophosphamide] | 0.725 | 0.547 | -41 (inactive) | -54.7 (inactive)
O=C(O)CCCc1ccc(N(CCCl)CCCl)cc1 [Chlorambucil] | 0.893 | 0.615 | -6.49 (inactive) | -17 (inactive)
CC(C)N(CCC(C(N)=O)(c1ccccc1)c1ccccn1)C(C)C (stereo not given) [Disopyramide] | 0.453 | 0.371 | -13.9 (inactive) | -13.6 (inactive)
CCC(C(N)=O)N1CCCC1=O (stereo not given) [Etiracetam] | 0.904 | 0.739 | -28.6 (inactive) | -27.5 (inactive)
COC(=O)N1CCN(C(=O)Cc2ccc(Cl)c(Cl)c2)C(CN2CCCC2)C1 (stereo not given) | 0.594 | 0.389 | -13 (inactive) | -22.4 (inactive)
COc1ccc2[nH]cc(CCN)c2c1 [5-Methoxytryptamine] | 0.779 | 0.737 | -6.66 (inactive) | -8.85 (inactive)
COc1cc(N)c(Cl)cc1C(=O)NC1CN2CCC1CC2 (stereo not given) [Zacopride] | 0.703 | 0.884 | -11.9 (inactive) | -0.361 (inactive)
NC(=O)OCCCc1ccccc1 [Phenprobamate] | 0.695 | 0.885 | -14.2 (inactive) | -11.4 (inactive)
CC(O)(CS(=O)(=O)c1ccc(F)cc1)C(=O)Nc1ccc(C#N)c(C(F)(F)F)c1 (stereo not given) [Bicalutamide] | 0.676 | 0.996 | -28 (inactive) | -2.06 (inactive)
COc1cccc(C2(O)CCCCC2CN(C)C)c1 (stereo not given) [Tramadol] | 0.793 | 0.749 | -12.4 (inactive) | -7.33 (inactive)
CN1C(=O)CN=C(c2ccccc2)c2cc([N+](=O)[O-])ccc21 [Nimetazepam] | 0.743 | 0.878 | -11 (inactive) | -8.49 (inactive)
CCC(COC(=O)c1cc(OC)c(OC)c(OC)c1)(c1ccccc1)N(C)C (stereo not given) [Trimebutine] | 0.423 | 0.297 | -54.2 (inactive) | -64 (inactive)
CN1C(=O)CN=C(c2ccccc2)c2cc(Cl)ccc21 [Diazepam] | 0.832 | 0.879 | -8.32 (inactive) | -9.05 (inactive)
CCOC(=O)C1(c2ccccc2)CCN(CCC(C#N)(c2ccccc2)c2ccccc2)CC1 [Diphenoxylate] | 0.738 | 0.867 | -12.3 (inactive) | 11.5 (inactive)
CN1CCN(C(=O)O[C@H]2c3nccnc3C(=O)N2c2ccc(Cl)cn2)CC1 [Eszopiclone] | 0.461 | 0.876 | -5.43 (inactive) | 15.5 (inactive)
NCCc1ccccn1 [2-(2-aminoethyl)pyridine] | 0.847 | 0.699 | -7.37 (inactive) | -9.08 (inactive)
Oc1cc2c(cc1O)[C@H]1c3ccccc3CN[C@@H]1CC2 (racemic) [Dihydrexidine] | 1.05 | 3.38 | -4.93 (inactive) | -20.9 (inactive)
CC(=O)O[C@H]1C[C@@H]2CC[C@@H]3[C@H](CC[C@@]4(C)[C@H]3C[C@H]([N+]3(C)CCCCC3)[C@@H]4OC(C)=O)[C@@]2(C)C[C@@H]1[N+]1(C)CCCCC1 [Pancuronium] | 0.692 | 1.04 | -11 (inactive) | 2.32 (inactive)
O[C@@H]1CCCC[C@H]1N1CCC(c2ccccc2)CC1 (racemic) [Vesamicol] | 0.528 | 0.361 | -34.6 (inactive) | -46 (inactive)

SMILES | fiber score / MBP score ([1]; 1 µM) | fiber score / MBP score ([1]; 5 µM) | myelination ([2]; 1 µM) | myelination ([2]; 5 µM)
CN(C)C(=O)Oc1ccc[n+](C)c1 [Pyridostigmine Bromide] | 0.691 | 0.895 | -14.3 (inactive) | -8.88 (inactive)
C[C@H]1CCC[C@H](O)CCCCCc2cc(O)cc(O)c2C(=O)O1 [Zeranol] | 0.788 | 0.876 | -13.7 (inactive) | -5.48 (inactive)
C=CCN1CC[C@]23c4c5ccc(O)c4O[C@H]2C(=O)CC[C@@]3(O)[C@H]1C5 [Naloxone] | 0.965 | 1.09 | -7.1 (inactive) | 3.29 (inactive)
C[C@]12CC[C@H]3[C@@H](CCC4=CC(=O)CC[C@@]43C)[C@@H]1CC[C@@H]2O [Testosterone] | 0.988 ± 0.093 | 0.928 ± 0.1 | -4.77 (inactive) | -15.4 (inactive)
COc1ccc2[nH]cc(C3=CCNCC3)c2c1 | 0.706 | 0.448 | -14.7 (inactive) | -24.2 (inactive)
O=c1c2ccccc2[se]n1-c1ccccc1 [Ebselen] | 2.01 |  | 8.33 (inactive) | 
CCC1(c2ccc(N)cc2)CCC(=O)NC1=O (stereo not given) [Aminoglutethimide] | 0.845 | 0.779 | -5.42 (inactive) | -5.16 (inactive)
Oc1cc(Cl)ccc1Oc1ccc(Cl)cc1Cl [Triclosan] | 1.18 |  | 26.5 (inactive) | 
O=C1CC[C@@]2(O)[C@H]3Cc4ccc(O)c5c4[C@@]2(CCN3CC2CC2)[C@H]1O5 [Naltrexone] | 1.3 | 0.956 | 14.8 (inactive) | 1.8 (inactive)
NC(=O)C[S+]([O-])C(c1ccccc1)c1ccccc1 (stereo not given) [Modafinil] | 0.88 | 0.861 | -9.51 (inactive) | -26.7 (inactive)
C[C@]12Cc3c[nH]nc3C[C@@H]1CC[C@@H]1[C@@H]2CC[C@@]2(C)[C@H]1CC[C@]2(C)O [Stanozolol] | 0.697 |  | -13.6 (inactive) | 
CS(=O)(=O)Nc1ccc(Cc2noc(-c3ccc4[nH]cc(CCN)c4c3)n2)cc1 | 0.563 | 0.612 | -19.6 (inactive) | -17.8 (inactive)
C[C@]12CCC(=O)C[C@@H]1CC[C@@H]1[C@@H]2CC[C@@]2(C)[C@H]1CC[C@]2(C)O [Mestanolone] | 0.746 | 0.854 | -21.8 (inactive) | -14.6 (inactive)
O=C1Nc2ccc(Cl)cc2C(c2ccccc2Cl)=NC1O (stereo not given) [Lorazepam] | 0.711 | 1.13 | -14.7 (inactive) | 15 (inactive)
CCN(CC)CCOC(=O)C(O)(c1ccccc1)c1ccccc1 [Benactyzine] | 1.18 | 1.2 | 1.93 (inactive) | 0.796 (inactive)
C[C@]12CC[C@H](O)CC1=CC[C@@H]1[C@@H]2CC[C@@]2(C)[C@H]1CC[C@]2(C)O [Methandriol] | 0.712 | 0.961 | -15.9 (inactive) | -4.34 (inactive)
CNC1CC(c2ccc(Cl)c(Cl)c2)c2ccccc21 (stereo not given) [Indatraline] | 0.417 |  | -58 (inactive) | 
NC1=NC(=O)C(c2ccccc2)O1 (stereo not given) [Pemoline] | 0.628 | 0.845 | -21.3 (inactive) | -11.3 (inactive)
CN1CC[C@]23c4c5ccc(O)c4O[C@H]2c2[nH]c4ccccc4c2C[C@@]3(O)[C@H]1C5 [Oxymorphindole] | 0.883 |  | 97 | 
C[C@]12C/C(=C/O)C(=O)C[C@@H]1CC[C@@H]1[C@@H]2CC[C@@]2(C)[C@H]1CC[C@]2(C)O [Oxymetholone] | 0.813 | 0.965 | -11.9 (inactive) | -8.04 (inactive)
N=C(NCc1ccc(Cl)cc1)SCCCc1c[nH]cn1 [Clobenpropit] | 0.723 | 0.822 | -13 (inactive) | 3.66 (inactive)
COc1cc2c(cc1OC)[C@@]13CCN4CC5=CCO[C@H]6CC(=O)N2[C@H]1[C@H]6[C@H]5C[C@H]43 [Brucine] | 0.957 | 0.692 | -6.05 (inactive) | -15.7 (inactive)
O=C(O)C(Cl)Cl [Dichloroacetic Acid] | 0.765 | 0.882 | -10.2 (inactive) | -7.43 (inactive)
CNC1=Nc2ccc(Cl)cc2C(c2ccccc2)=[N+]([O-])C1 [Chlordiazepoxide] | 0.994 | 0.605 | 0.872 (inactive) | -16.1 (inactive)
CCN(C(C)=O)c1cccc(-c2ccnc3c(C#N)cnn23)c1 [Zaleplon] | 0.794 | 1.2 | -13.6 (inactive) | 16 (inactive)
CCCCC/C=C\C/C=C\C/C=C\C/C=C\CCCC(=O)Nc1ccc(O)cc1 | 0.943 | 0.96 | -0.524 (inactive) | -30.5 (inactive)
Cc1nnc2n1-c1ccc(Cl)cc1C(c1ccccc1)=NC2 [Alprazolam] | 0.628 | 0.823 | -26.1 (inactive) | -17.4 (inactive)
